Sampled rows, rich in hits. Any-hit rate of the full collection: about 0.7%.
Mtb hypoxia inh = PubChem AID 1159583. M. tuberculosis hypoxia-regulated fluorescent reporter, fluorescence. fluorescence inhibition, % (test concentration not listed). 300,000 tested, 0.1% active; in the data active = fluorescence inhibition mostly above about 23%, no sharp cut-off; inactive = mostly below about 17%
Mtb BioA inh = M. tuberculosis BioA enzyme inhibitors, primary screen, biochemical, plate reader, single point, HTS | 7,8-diaminopelargonic acid synthase BioA (Mycobacterium tuberculosis) | purified M. tuberculosis BioA enzyme | inhibition, % at 9.99 µM | 360,000 tested, 0.096% active | AID 602481, 2012; in the data active = inhibition above about 40%
VHR inh abs = VHR1 phosphatase inhibitors, primary screen, biochemical, absorbance, uHTS | Dual specificity protein phosphatase 3 (Homo sapiens), P51452 | recombinant VHR phosphatase, pNPP absorbance | inhibition, % at 13.3 µM | 290,000 tested, 0.52% active | AID 1654, 2009; in the data active = inhibition above about 50%
Target sequence (P51452 whole entry, looked up): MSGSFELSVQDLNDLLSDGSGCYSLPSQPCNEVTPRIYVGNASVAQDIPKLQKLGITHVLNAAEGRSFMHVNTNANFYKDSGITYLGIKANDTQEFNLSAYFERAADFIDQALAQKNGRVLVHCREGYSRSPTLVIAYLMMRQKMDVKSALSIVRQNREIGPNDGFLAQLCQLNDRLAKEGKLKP
FadD28 binding = inhibitors of FadD28 bisubstrate probe binding, primary screen, biochemical, fluorescence polarization, single point | Mycobacterium tuberculosis FadD28 fatty-acid-AMP ligase | inhibition, % at 12.5 µM | 360,000 tested, 0.22% active; in the data active = inhibition above about 8.5%, passing the limit was not always enough
3CLpro inhibitor = SARS-CoV 3CLpro protease inhibitors, primary screen, biochemical, quenched FRET; Replicase polyprotein 1ab (Severe acute respiratory syndrome coronavirus), P0C6X7; recombinant SARS-CoV 3CLpro, quenched FRET peptide cleavage; inhibition, % at 6 µM; 290,000 tested, 0.14% active; AID 1706, 2009; in the data active = inhibition above about 12%
Large screens that a line does not name were inactive.

CC1(C(=O)N(CC(=O)NC2CCCC2)Cc2ccc(Cl)cc2)CC(=O)N=C2C=CC=CN21 (centres undefined)	VHR inh abs 52
Cc1ccc(OCC(=O)NC(C)c2ccc(Cl)c(Cl)c2)c([N+](=O)[O-])n1 (centres undefined)	VHR inh abs 52.0
COc1cc(-c2cc(C(=O)O)c3cc4c(cc3n2)OCCO4)cc(OC)c1OC	none
COc1cc(/C=C2\SC(=Nc3ccc(Cl)c(C(=O)O)c3)NC2=O)c(Br)c(Br)c1O	FadD28 binding 15 (no result: Mtb hypoxia inh)
COc1cc(Cl)cc(C(c2c(C(=O)O)[nH]c3ccccc23)c2c(C(=O)O)[nH]c3ccccc23)c1O	FadD28 binding 33
COc1ccc2nc(SCC(=O)NC3CCCCC3)[nH]c2c1	VHR inh abs 58
COC(=O)c1cc(N=CC2=C(O)CC(C)(C)CC2=O)cc(C(=O)OC)c1	none (no result: Mtb BioA inh)
CSc1nc(-c2ccc(C)cc2)nc(C(Cl)Cl)n1	Mtb hypoxia inh 78 (no result: Mtb BioA inh)
CCC1=NN2C(=N)C(=Cc3cccn3-c3ccc(Cl)cc3)C(=O)N=C2S1	none (no result: Mtb BioA inh, VHR inh abs, FadD28 binding, 3CLpro inhibitor)
O=C(O)CCC(=O)N1N=C(c2ccc(Br)cc2)CC1c1ccc(Br)cc1 (centres undefined)	VHR inh abs 56 (no result: Mtb hypoxia inh)
O=C(NC(=S)NNC(=O)c1cnccn1)c1ccc(Cl)cc1	Mtb hypoxia inh 35.0 (no result: Mtb BioA inh)
COc1ccccc1OCC(=O)Nc1ccc(S(=O)(=O)N(C)c2ccccc2)cc1	none
O=C(Nc1cccc([N+](=O)[O-])c1)C1CC(=O)N(Cc2ccccc2)C1 (centres undefined)	none (no result: Mtb BioA inh)
COc1ccc(OC(=O)c2ccncc2)cc1	none
COc1cccc(NC(=O)NNS(=O)(=O)c2ccc(OC)cc2OC)c1	VHR inh abs 50
O=C(N/N=C/c1cc2ccccc2nc1Cl)/C(=C/c1cccs1)NC(=O)c1ccccc1	VHR inh abs 52 (no result: Mtb hypoxia inh)
C[C@H](CO)N1C[C@H](C)[C@@H](CN(C)S(=O)(=O)c2cccs2)Oc2ccc(NC(=O)Nc3ccc(C(F)(F)F)cc3)cc2C1=O	FadD28 binding 27.3 (no result: VHR inh abs, 3CLpro inhibitor)
O=c1oc(C2(O)CCCCC2)cc2ccc(C=Cc3ccc(F)cc3)cc12	none (no result: Mtb BioA inh, VHR inh abs, FadD28 binding, 3CLpro inhibitor)
Cc1ccc(S(=O)(=O)N2[C@@H](c3cccc(Cl)c3)C(C(=O)O)=CC[C@H]2c2cccc(Cl)c2)cc1	FadD28 binding 14 (no result: Mtb hypoxia inh, VHR inh abs, 3CLpro inhibitor)
CC(NC(=O)c1nc[nH]c1C(=O)NC(C)C(=O)OC(C)(C)C)C(=O)OC(C)(C)C (centres undefined)	none (no result: Mtb BioA inh, VHR inh abs, FadD28 binding, 3CLpro inhibitor)
CCOC(=O)CC1c2cc(F)ccc2S(=O)(=O)N1c1ccccc1 (centres undefined)	none (no result: Mtb BioA inh, VHR inh abs, FadD28 binding, 3CLpro inhibitor)
O=C(NN=Cc1c[nH]c2ccccc12)c1ccccc1O	none (no result: Mtb BioA inh, VHR inh abs, FadD28 binding, 3CLpro inhibitor)
C[C@H](CO)N1C[C@H](C)[C@H](CN(C)S(=O)(=O)c2cccs2)Oc2ccc(NC(=O)Nc3ccc(C(F)(F)F)cc3)cc2C1=O	none (no result: Mtb hypoxia inh, VHR inh abs, FadD28 binding, 3CLpro inhibitor)
COc1cccc(CN(C(=O)/C=C/c2ccc(Cl)cc2)C2CCS(=O)(=O)C2)c1 (centres undefined)	VHR inh abs 51 (no result: Mtb BioA inh)
O=C(NN=Cc1ccoc1)c1cc(O)cc(O)c1	none (no result: Mtb BioA inh, VHR inh abs, FadD28 binding, 3CLpro inhibitor)
COCCCNC(=O)/C(C#N)=C/c1cccc(NC(=O)c2ccccc2Cl)c1	none (no result: Mtb hypoxia inh)
Cc1cc(=O)[nH]c(NN=Cc2cccc([N+](=O)[O-])c2)n1	none (no result: Mtb BioA inh, VHR inh abs, FadD28 binding, 3CLpro inhibitor)
O=C(Nc1ccnn1C1CCN(C2CCC2)CC1)c1ccccc1	none
CCCc1cc(=O)oc2cc(OCC(=O)Nc3ccc(S(N)(=O)=O)cc3)ccc12	VHR inh abs 57
O=C(Nc1sc2c(c1C(=O)O)CCCC2)c1ccc(F)cc1	none
Cc1cc(C)c(NC(=O)COC(=O)c2cccc3c2C(=O)c2ccccc2C3=O)c(C)c1	none (no result: Mtb BioA inh)
Cc1ccc(S(=O)(=O)N2[C@@H](c3cccc(Cl)c3)C(C(=O)O)=CC[C@H]2c2cccc(C)c2)cc1	FadD28 binding inconclusive (no result: Mtb hypoxia inh, VHR inh abs, 3CLpro inhibitor)
N#C/C(=C\c1cccc(NC(=O)c2ccccc2Cl)c1)C(=O)NCCc1ccccc1	VHR inh abs 55 (no result: Mtb BioA inh)
COc1cccc(/C=N/Nc2nc3ccccc3n3cnnc23)c1	VHR inh abs 51 (no result: Mtb hypoxia inh)
COc1cc(/C=C2\SC(=Nc3ccccc3)NC2=O)cc(Cl)c1O	none
Cc1ccc2[nH]cc(CCNC(=O)c3cccs3)c2c1	VHR inh abs 52
COc1cccc(/C=C2\SC(=O)N(CC(=O)NC3CCS(=O)(=O)C3)C2=O)c1 (centres undefined)	VHR inh abs 60 (no result: Mtb BioA inh)
COc1ccc(S(=O)(=O)N(C)CC2Oc3c(NC(=O)Nc4ccc(C(F)(F)F)cc4)cccc3C(=O)N(C(C)CO)CC2C)cc1 (centres undefined)	none (no result: Mtb BioA inh, VHR inh abs, FadD28 binding, 3CLpro inhibitor)
COC(=O)c1ccc(-c2cc(C(=O)O)c3cc4c(cc3n2)OCCO4)cc1	VHR inh abs 51.7 (no result: Mtb hypoxia inh, Mtb BioA inh)

High-throughput results as filed in PubChem.
